System: P. falciparum NF54-pfs16-GFP late (IV-V) stage gametocytes
Assay: relative % inhibition of viable gametocyte number; higher = more gametocytocidal
Conditions: 0.5 µM; stage: late (IV-V) gametocyte; incubation 72 h
In short: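 Compound was tested in duplicate at 5 or 0.5 µM on magnet-isolated NF54 pfs16-GFP gametocytes, taken either early (I/IIa, day 2) or late (day 8) and plated at 10% parasitaemia, 0.1% haematocrit. Incubation ran 72 h at 37°C, 5% CO2, 5% O2, followed by overnight MitoTracker Red staining and confocal imaging. Relative inhibition, based on counts of elongated GFP objects with above-cut-off MitoTracker signal, was normalised to in-plate vehicle and positive-control wells.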

| Structure (SMILES) | relative % inhibition |
| --- | --- |
| COc1cc(OC)c(N(C)C(=O)c2cc3c(s2)-c2ccccc2S(=O)(=O)C3)cc1Cl | 28.5% |
| O=C(NCC1Cc2cccc(-c3ccncc3)c2O1)c1csc2c1CCCC2 (configuration not stated) | 5.28% |
| COCCN(C(=O)Cc1cccs1)C(C(=O)NCc1ccc(OC)cc1)c1ccc(C(C)C)cc1 (configuration not stated) | 13.7% |
| COc1ccc(CNC(=O)c2cc3c(=O)n4ccccc4nc3n(CCc3ccccc3)c2=N)cc1 | -16.6% |
| c1ccc(Cn2c(N=Nc3c(Nc4ccccc4)ccc4ccccc34)nc3ccccc32)cc1 | 102% |
| Cc1c(C)n(CC(O)CNC2CCCCC2C)c2ccccc12 (configuration not stated) | 34.2% |
| CCN(CC)c1ccc(NC(=O)c2cccs2)cc1 | 16.7% |
| COc1ccc(C(=O)C2CC2c2ccc(Cl)cc2)cc1 (configuration not stated) | 14.7% |
| COc1ccc(C(=O)Nc2nonc2-c2ccc(OC)c(OC)c2)cc1Cl | 13.1% |
| O=C(Nc1ccc(-c2nc3cc4ccccc4cc3[nH]2)cc1)c1cccc(Br)c1 | -2.59% |
| COc1ccc(C(=O)C(CCC(CNC(C)(C)C)C(=O)c2ccc(OC)cc2)CNC(C)(C)C)cc1 (configuration not stated) | 10.9% |
| O=C(NCc1ccco1)C1CCN(S(=O)(=O)c2ccc(Cl)cc2)CC1 | 18.1% |
| CCOc1ccc(-c2nc(NC(=O)c3cccc(S(C)(=O)=O)c3)sc2C)cc1 | 4.66% |
| Cc1ccc(C(=O)c2oc3ccc4c(C)cc(=O)oc4c3c2C)cc1 | 0.817% |
| O=C(NC(c1ccccc1)c1ccc2cccnc2c1O)c1ccccc1 (configuration not stated) | 35.8% |
| CCOC(=O)c1cn(CC)c2cc(N(C)CCc3ccc(OC)c(OC)c3)c(F)cc2c1=O | 72.3% |
| CCN(CC)CCNc1ncnc2c1[nH]c1ccc(Cl)cc12 | 2.71% |

Reference: the supplement of paper PMC3842684
